In the supplement of paper PMC11732987, “Enantioselective OTUD7B fragment discovery through chemoproteomics screening and high-throughput optimisation” (Communications Chemistry, 2025):
A number with no mark means an inactive call.

Each compound was assayed against T1, VCPIP1 (UniProt Q96JH7) (assay: log2 ratio of Biotin-Ahx-Ub-VS probe labelling (fragment/DMSO); higher = less target engagement (more negative = stronger competition), active = hit call of the paper (q ≤ 0.05, log2 ratio ≤ -1)). Conditions: compound concentration: 200 uM; treatment time: 3 h.
T1 sequence (whole entry): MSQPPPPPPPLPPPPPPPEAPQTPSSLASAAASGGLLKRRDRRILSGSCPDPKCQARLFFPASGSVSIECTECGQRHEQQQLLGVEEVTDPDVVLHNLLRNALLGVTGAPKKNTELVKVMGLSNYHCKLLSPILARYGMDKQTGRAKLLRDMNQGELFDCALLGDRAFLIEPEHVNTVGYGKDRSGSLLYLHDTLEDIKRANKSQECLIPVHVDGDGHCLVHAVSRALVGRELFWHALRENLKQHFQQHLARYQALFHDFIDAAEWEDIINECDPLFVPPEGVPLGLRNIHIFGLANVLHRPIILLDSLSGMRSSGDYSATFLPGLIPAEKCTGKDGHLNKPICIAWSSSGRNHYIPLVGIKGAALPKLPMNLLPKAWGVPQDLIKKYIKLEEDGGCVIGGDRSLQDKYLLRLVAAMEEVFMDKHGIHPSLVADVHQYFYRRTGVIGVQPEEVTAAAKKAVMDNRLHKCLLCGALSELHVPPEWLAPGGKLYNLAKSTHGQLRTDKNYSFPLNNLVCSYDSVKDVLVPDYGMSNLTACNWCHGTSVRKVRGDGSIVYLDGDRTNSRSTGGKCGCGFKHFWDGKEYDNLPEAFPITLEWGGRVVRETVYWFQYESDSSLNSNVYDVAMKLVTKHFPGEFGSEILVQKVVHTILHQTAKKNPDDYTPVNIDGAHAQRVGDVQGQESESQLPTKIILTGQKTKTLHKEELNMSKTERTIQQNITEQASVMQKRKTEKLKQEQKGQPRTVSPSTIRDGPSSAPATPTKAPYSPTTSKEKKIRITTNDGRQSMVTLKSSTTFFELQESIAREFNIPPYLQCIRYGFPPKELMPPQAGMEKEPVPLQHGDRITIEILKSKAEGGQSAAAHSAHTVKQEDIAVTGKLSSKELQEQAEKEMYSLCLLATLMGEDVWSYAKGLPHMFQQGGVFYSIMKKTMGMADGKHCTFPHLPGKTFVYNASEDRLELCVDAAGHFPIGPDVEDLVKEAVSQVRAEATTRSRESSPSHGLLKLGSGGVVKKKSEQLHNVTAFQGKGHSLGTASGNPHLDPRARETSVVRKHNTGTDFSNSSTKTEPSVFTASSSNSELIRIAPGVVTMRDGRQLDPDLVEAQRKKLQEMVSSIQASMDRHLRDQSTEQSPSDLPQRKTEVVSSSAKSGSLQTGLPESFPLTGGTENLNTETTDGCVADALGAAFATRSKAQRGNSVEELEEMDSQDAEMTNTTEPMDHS
Procedure: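 Competitive ABPP in HEK293T cell lysate. Lysates were treated with each chloroacetamide fragment at 200 µM for 3 h, then with Biotin-Ahx-Ub-VS (0.5 µM, 1 h), NeutrAvidin-enriched and analysed by diaPASEF LC-MS/MS. Protein LFQ was median-normalised; average log2 ratio is fragment/DMSO from an unpaired t-test (n=3 treated, n=44 DMSO). Hits: q ≤ 0.05, log2 ratio ≤ -1, unique peptides ≥ 2.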

SMILES	log2 ratio of Biotin-Ahx-Ub-VS probe labelling
Cc1ccc(N(C(=O)CCl)C2C=CS(=O)(=O)C2)cc1 (stereo not given)	-0.0885
Cl.O=C(CCl)N1CCC(Cc2nccs2)C1 (stereo not given)	-2.29 (active)
O=C(CCl)N(Cc1ccsc1)C1CC1	-0.642
Cl.O=C(CCl)NC1(c2ncccn2)CCC1	-0.136
Cl.O=C(CCl)N1CCCC(c2ncc[nH]2)C1 (stereo not given)	-0.387
CC(C)n1nccc1NC(=O)CCl	-0.897
Cc1cccn2cc(CCNC(=O)CCl)nc12.Cl	-1.07 (active)
Cl.Cn1nc2c(c1CNC(=O)CCl)CCCC2	-1.63 (active)
Cc1ccc2nnc(CNC(=O)CCl)n2c1	-1.34 (active)
CN(C)C(=O)c1ccc(NC(=O)CCl)cc1	-0.601
O=C(CCl)N1CCCCC12CCOCC2	-0.562
Cc1ncc2c(n1)CCN(C(=O)CCl)C2	0.323
Cl.O=C(CCl)N1CCC(n2nc3ccccc3n2)CC1	-2.56 (active)
Cl.Cn1nccc1C(NC(=O)CCl)c1ccccc1 (stereo not given)	-1.2 (active)
O=C(CCl)N1CCCC2CCCCC21 (stereo not given)	-2.13 (active)
O=C(CCl)NCc1ccc2c(c1)OCO2	-2 (active)
Cc1noc(C)c1CNC(=O)CCl	-1.8 (active)
O=C(CCl)N1CCC[C@@H]1c1ccon1	-0.499
O=C(CCl)N1CCCC1c1ccsc1 (stereo not given)	-1.07 (active)
O=C(CCl)N1CCN(C(=O)N2CCCCC2)CC1	-0.906

SMILES	log2 ratio of Biotin-Ahx-Ub-VS probe labelling
Cc1cccc(C)c1NC(=O)CCl	-0.74
CS(=O)(=O)c1ccc(CNC(=O)CCl)cc1	-1.22 (active)
O=C(CCl)NC1CCOc2ccccc21 (stereo not given)	-2.21 (active)
CC(NC(=O)CCl)c1cccc(Cl)c1 (stereo not given)	-1.59 (active)
Cc1n[nH]c(=O)c2c(NC(=O)CCl)oc(C)c12	-0.15
Cn1cc(CN(Cc2ccc(Cl)cc2)C(=O)CCl)cn1	-0.623
Cc1ncsc1CCNC(=O)CCl	0.0583
O=C(CCl)N1CC=C(c2c[nH]c3ccccc23)CC1	-2.41 (active)
N#Cc1ccc(Cl)cc1NC(=O)CCl	-1.7 (active)
O=C(CCl)Nc1ccc2c(c1)OC(F)(F)O2	-1.43 (active)
Cl.O=C(CN1CCN(C(=O)CCl)CC1)Nc1ccc(F)cc1	-0.257
O=C(CCl)N1CCC(S(=O)(=O)c2ccc(F)cc2)CC1	-0.527
CCCn1nccc1NC(=O)CCl	-0.41
O=C(CCl)NCCC1=CCCCC1	-0.647
Cc1cccc(C(CNC(=O)CCl)N2CCOCC2)c1.Cl (stereo not given)	-0.833
NS(=O)(=O)c1ccc(Cl)c(NC(=O)CCl)c1	-2.53 (active)
COc1ccc(C2CCCN2C(=O)CCl)c(OC)c1 (stereo not given)	-0.545
Cc1conc1C1CN(C(=O)CCl)C1	-0.949
O=C(CCl)NC1CCC(C(F)(F)F)CC1 (stereo not given)	-1.35 (active)
Cl.O=C(CCl)N1CCN(Cc2ccccc2)CC1	-0.476
